# Experimental data: PubChem BioAssay (NCATS)
# Inconclusive results are not listed.
# Assay: qHTS for identification of novel therapeutic agents for treatment of microphthalmiaassociated transcription factor (MiT) renal cell carcinoma (RCC) (AID 1963991)
# Conditions: CellTiter-Glo, 48 h, stronger effect = lower value
# From the text: PI: Marston Linehan Ph.D.
# Urologic Oncology Branch, Center for Cancer Research (CCR)
# National Cancer Institute (NCI), National Institute of Health (NIH), Bethesda, Maryland
# MiT-Renal Cell Carcinoma (RCC) is characterized by genomic translocations involving microphthalmia-associated transcription factor (MiT) family members TFE3, TFEB, or MITF. MiT-RCC represents a specific subtype of sporadic RCC that is predominantly seen in young patients and can present with heterogeneous histological features making diagnosis challenging. Moreover, the disease biology of this aggressive cancer is poorly understood and there is no accepted standard of care therapy for patients with advanced disease. Tumor-derived cell lines have been established from human TFE3-RCC providing useful models for preclinical studies. TFE3-RCC tumor derived cell lines and their tissues of origin were characterized by IHC and gene expression analyses. An unbiased high-throughput drug screen was performed to identify novel therapeutic agents for treatment of MiT-RCC. Potential therapeutic candidates were validated in in vitro and in vivo preclinical studies. Mechanistic assays were conducted to confirm the on-target effects of drugs. The results of a high-throughput small molecule drug screen utilizing three TFE3-RCC tumor-derived cell lines identified five classes of agents with potential pharmacological efficacy, including inhibitors of phosphoinositide-3-kinase (PI3K) and mechanistic target of rapamycin (mTOR), and several additional agents, including the transcription inhibitor Mithramycin A. Upregulation of the cell surface marker GPNMB, a specific MiT transcriptional target, was confirmed in TFE3-RCC and evaluated as a therapeutic target using the GPNMB-targeted antibody-drug conjugate CDX-011. […] The results of the high-throughput drug screen and validation studies in TFE3-RCC tumor-derived cell lines have provided in vitro and in vivo preclinical data supporting the efficacy of the PI3K/mTOR inhibitor.
# SEQUENCE No. (e.g., 1, 2, 3, etc.); […] (e.g., Cells, Incubation, Reagent, etc.); VALUE; DESCRIPTION.
# 1; Cells; 3 uL; white, solid-bottom Grenier assay plate.
# 2; Compounds; 23 nL; Kalypsis pin-tool (Wako USA).
# 3; Incubation; 48 hr; 37 C, 5% CO2, 95% humidity.
# 4; Reagent; 3 uL; CellTiter-Glo reagent (Promega).
# 5; Incubation; 15 min; room temperature.
# 6; Detection; Luminescence; ViewLux plate reader (PerkinElmer).
# NOTES (numbers refer to Sequence numbers above)
# 1. Quantitative high-throughput screening (qHTS) of 1912 pharmacologically defined small molecule compounds was conducted on three TFE3-fusion cell lines bearing three different fusion partners (UOK109, UOK124, UOK145). Briefly, 500 cells in complete growth media were plated into white, solid-bottom, 1536-well tissue culture treated plates (Grenier Cat. 789173-F) using a Multidrop Combi cassette dispenser.
# 2. Twenty-three nanoliter of 1912 pharmacologically defined small molecule compounds of the NCATS Mechanism Interrogation PlatE (MIPE) version 4.0 were added to each assay plate using a Pintool Dispenser (Wako) equipped with 1536 pin head.
# 3. Plates were covered with stainless steel gasketed lids and incubated for 48 hours at standard cell culture conditions.
# 4. Viability was assessed by adding 3uL of CellTiter-Glo detection reagent (Promega).
# 5. Plates were covered with gasket lids and incubated for 15 minutes at room temperature.
# 6. Luminescence was measured on a ViewLux plate reader (PerkinElmer). Post-screen data processing used DMSO controls as 100% viability and empty wells as 0% viability and dose response curve fitting was done for all 11 concentrations for each compound.
# [1] = TFE3-RCC UOK109 viability, measured here: UOK109 Z-AUC
# [2] = TFE3-RCC viability, measured here: UOK124 Z-AUC
# [3] = TFE3-RCC viability, measured here: UOK145 Z-AUC
smiles,measurement,setting,value
COc1ccccc1-c1cccc(-c2c(O)c3cc(C#N)c(Cl)cc3[nH]c2=O)c1,z-score,[1],1.05
same,z-score,[2],-0.0424
same,z-score,[3],0.756
O=c1n(CCCN2CCN(c3cccc(Cl)c3)CC2)nc2ccccn12,z-score,[1],-0.148
same,z-score,[2],0.322
same,z-score,[3],1.01
CNC(=O)c1ccc(C)c(-n2c(C)cc(OCc3ccc(F)cc3F)c(Br)c2=O)c1,z-score,[1],0.451
same,z-score,[2],1.43
same,z-score,[3],0.519
CCOc1cc(C=C2C(=O)N(c3ccccc3)N=C2C)cc(Cl)c1OCC(=O)OC,z-score,[1],0.66
same,z-score,[2],0.208
same,z-score,[3],0.267
O=c1ncn2nc(Sc3ccc(F)cc3F)ccc2c1-c1c(Cl)cccc1Cl,z-score,[1],0.124
same,z-score,[2],1.12
same,z-score,[3],1.1
Nc1cccc(S(=O)(=O)N2CCCN(S(=O)(=O)c3ccc4c(c3)OCCO4)CC2)c1,z-score,[1],0.453
same,z-score,[2],0.564
same,z-score,[3],0.252
O=c1[nH]cnc2[nH]ncc12,z-score,[1],0.431
same,z-score,[2],0.33
same,z-score,[3],0.0964
NC(=O)c1ccc(-c2nc(-c3ccc4c(c3)OCO4)c(-c3ccccn3)[nH]2)cc1,z-score,[1],0.874
same,z-score,[2],1.69
same,z-score,[3],0.197
Oc1ccc(C2CNCCc3c2cc(O)c(O)c3Cl)cc1 (configuration not stated),z-score,[1],0.257
same,z-score,[2],0.218
same,z-score,[3],0.231
OC(CN1CCC(Cc2ccc(F)cc2)CC1)c1ccc(Cl)cc1 (configuration not stated),z-score,[1],0.0108
same,z-score,[2],0.291
same,z-score,[3],0.245
O=C1CCC(N2C(=O)c3ccccc3C2=O)C(=O)N1 (configuration not stated),z-score,[1],0.392
same,z-score,[2],-0.79
same,z-score,[3],0.456
OC(CCN1CCCCC1)(c1ccccc1)C1CC2C=CC1C2 (configuration not stated),z-score,[1],0.676
same,z-score,[2],0.56
same,z-score,[3],0.997
Cc1ccccc1C(C(=O)NC1CCCC1)N(C(=O)Cn1cnc2ccccc21)c1cccc(F)c1 (configuration not stated),z-score,[1],0.51
same,z-score,[2],0.839
same,z-score,[3],0.533
NS(=O)(=O)c1cc2c(cc1Cl)NC=NS2(=O)=O,z-score,[1],0.178
same,z-score,[2],0.944
same,z-score,[3],0.209
